Binding signal data for seven sequences are collected here from PMC7862700, “An all-to-all approach to the identification of sequence-specific readers for epigenetic DNA modifications on cytosine”.

Holding throughout (test): DAPPL (digital affinity profiling via proximity ligation, sequencing); 10 mM Tris-HCl pH 7.5, 50 mM NaCl, 1 mM DTT, 4% glycerol, room temperature, 30 min; GST-TFs on glutathione beads, 16-mer random dsDNA library, 0.1% formaldehyde crosslink after washing; high values mean tight binding
Common to all, as to conditions: protein: recombinant; tags: N-terminal GST; dsDNA, one strand shown

One experiment concerns the target T1, ERF (Homo sapiens, UniProt P50548 1-548).
T1 sequence: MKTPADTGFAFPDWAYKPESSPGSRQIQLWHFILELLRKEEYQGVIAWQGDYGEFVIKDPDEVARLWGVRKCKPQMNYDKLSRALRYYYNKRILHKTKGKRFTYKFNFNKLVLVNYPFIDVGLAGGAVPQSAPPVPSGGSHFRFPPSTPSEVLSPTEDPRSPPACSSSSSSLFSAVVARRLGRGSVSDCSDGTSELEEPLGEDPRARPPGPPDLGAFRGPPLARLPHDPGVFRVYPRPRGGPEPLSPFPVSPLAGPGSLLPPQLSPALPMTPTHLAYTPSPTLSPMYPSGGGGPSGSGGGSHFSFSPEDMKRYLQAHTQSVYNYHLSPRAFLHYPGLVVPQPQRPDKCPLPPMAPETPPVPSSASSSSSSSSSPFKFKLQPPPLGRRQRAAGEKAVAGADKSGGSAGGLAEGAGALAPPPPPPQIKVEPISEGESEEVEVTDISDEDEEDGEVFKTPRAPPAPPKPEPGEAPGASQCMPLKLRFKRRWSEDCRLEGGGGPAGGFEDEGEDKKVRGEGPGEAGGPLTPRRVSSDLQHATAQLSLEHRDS
The gist of the method:
(§1)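 In yeast, human transcription factors were expressed with a GST fusion, then pulled down on glutathione beads and given DNA barcodes. Pooled with a tag-only sample, they were exposed to 200 nmole of a 16-mer random double-stranded DNA library (Tris/NaCl/DTT/glycerol buffer, room temperature, 30 min), washed, crosslinked with 0.1% formaldehyde, proximity-ligated using BsaI/T4 ligase for 1 h at 37 °C, PCR-amplified and read on an Illumina NextSeq500. Each hexamer's frequency of reads for a factor, divided by the matching frequency for the tag-only sample, gives the binding signal.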

The next experiment addresses T2, ETV3L (Homo sapiens, UniProt Q6ZN32 1-361).
T2 sequence: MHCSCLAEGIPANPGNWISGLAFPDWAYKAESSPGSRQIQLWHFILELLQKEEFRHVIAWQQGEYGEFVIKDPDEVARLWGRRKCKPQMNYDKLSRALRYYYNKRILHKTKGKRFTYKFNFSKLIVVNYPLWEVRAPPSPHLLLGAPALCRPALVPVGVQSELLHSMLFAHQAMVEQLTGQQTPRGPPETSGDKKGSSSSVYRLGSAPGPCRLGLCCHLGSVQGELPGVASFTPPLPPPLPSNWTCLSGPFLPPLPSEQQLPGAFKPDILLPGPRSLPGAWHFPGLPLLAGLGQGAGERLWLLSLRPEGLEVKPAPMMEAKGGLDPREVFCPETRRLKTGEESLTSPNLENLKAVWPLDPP
The gist of the method: as §1

The next experiment concerns the target T3, ETS2 (Homo sapiens, UniProt P15036 1-469).
T3 sequence: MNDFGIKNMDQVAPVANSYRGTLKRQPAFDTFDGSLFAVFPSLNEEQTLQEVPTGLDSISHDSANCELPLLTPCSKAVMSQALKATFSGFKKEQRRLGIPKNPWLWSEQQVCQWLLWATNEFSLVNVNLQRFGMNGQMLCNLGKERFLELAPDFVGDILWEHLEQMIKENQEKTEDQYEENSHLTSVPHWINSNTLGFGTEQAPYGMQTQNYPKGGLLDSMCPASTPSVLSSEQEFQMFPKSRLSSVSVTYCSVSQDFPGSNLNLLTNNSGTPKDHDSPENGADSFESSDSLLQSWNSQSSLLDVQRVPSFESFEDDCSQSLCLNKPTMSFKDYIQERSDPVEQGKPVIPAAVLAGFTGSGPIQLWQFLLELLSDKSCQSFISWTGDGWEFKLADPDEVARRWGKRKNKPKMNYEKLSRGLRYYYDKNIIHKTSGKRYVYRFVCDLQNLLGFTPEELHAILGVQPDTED
The gist of the method:
as §1

Another experiment addresses T4, SPDEF (Homo sapiens, UniProt O95238 1-335).
T4 sequence: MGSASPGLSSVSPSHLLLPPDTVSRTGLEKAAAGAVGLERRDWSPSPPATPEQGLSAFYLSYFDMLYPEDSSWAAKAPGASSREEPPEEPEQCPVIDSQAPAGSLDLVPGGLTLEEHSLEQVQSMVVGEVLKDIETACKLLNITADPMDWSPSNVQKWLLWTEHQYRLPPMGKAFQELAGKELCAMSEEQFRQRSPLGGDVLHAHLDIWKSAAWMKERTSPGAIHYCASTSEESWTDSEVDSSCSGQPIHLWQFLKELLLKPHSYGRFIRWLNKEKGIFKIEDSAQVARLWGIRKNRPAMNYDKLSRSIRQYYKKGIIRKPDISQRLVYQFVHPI
The essentials: as §1

Another experiment deals with T5, ETV7 (Homo sapiens, UniProt Q9Y603 1-341).
T5 sequence: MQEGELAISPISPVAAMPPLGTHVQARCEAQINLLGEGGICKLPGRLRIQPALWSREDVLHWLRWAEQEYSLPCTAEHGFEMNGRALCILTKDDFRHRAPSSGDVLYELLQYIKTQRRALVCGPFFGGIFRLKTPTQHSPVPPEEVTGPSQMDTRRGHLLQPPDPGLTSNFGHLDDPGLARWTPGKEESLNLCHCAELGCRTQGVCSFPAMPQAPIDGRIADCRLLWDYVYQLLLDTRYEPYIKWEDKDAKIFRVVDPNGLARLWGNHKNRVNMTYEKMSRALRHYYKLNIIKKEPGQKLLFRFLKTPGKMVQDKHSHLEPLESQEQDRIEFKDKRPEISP
The gist of the method: as §1

In the next experiment the target is T6, ELF5 (Homo sapiens, UniProt Q9UKW6-2 1-255).
T6 sequence: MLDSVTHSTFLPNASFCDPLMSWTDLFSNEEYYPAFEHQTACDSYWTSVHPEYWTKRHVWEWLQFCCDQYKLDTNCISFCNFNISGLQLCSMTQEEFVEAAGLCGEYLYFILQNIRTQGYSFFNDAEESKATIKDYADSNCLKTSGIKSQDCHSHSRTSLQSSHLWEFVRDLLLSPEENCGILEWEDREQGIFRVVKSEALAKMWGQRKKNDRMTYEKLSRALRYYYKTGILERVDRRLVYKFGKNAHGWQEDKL
The essentials:
as §1

Another experiment concerns the target T7, ETV3 (Homo sapiens, UniProt P41162-2 1-143).
T7 sequence: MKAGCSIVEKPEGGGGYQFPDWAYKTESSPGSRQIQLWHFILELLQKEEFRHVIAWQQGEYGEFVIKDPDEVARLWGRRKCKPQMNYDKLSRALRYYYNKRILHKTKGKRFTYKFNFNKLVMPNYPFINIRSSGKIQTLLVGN
The gist of the method:
as §1

The target in a further experiment is ETV6 (Homo sapiens, UniProt P41212 1-452). The gist of the method: as §1
Chain of ETV6 (P41212 whole entry): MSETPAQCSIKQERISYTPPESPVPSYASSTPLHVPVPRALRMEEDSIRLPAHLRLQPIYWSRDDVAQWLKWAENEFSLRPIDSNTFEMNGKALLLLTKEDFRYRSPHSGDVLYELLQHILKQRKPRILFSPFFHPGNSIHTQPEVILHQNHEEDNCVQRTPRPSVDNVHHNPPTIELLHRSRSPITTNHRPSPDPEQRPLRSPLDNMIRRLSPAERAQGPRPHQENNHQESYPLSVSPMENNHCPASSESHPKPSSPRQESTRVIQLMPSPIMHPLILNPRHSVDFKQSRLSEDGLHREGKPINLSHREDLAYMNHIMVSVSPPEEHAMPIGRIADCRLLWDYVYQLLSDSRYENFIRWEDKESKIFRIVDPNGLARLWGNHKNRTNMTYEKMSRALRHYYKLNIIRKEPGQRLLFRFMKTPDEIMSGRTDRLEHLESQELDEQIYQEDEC

On to CAACTG, for which the binding signal is 1.18 fold enrichment (6-mer frequency, TF over GST control) with ERF; 1.17 fold enrichment (6-mer frequency, TF over GST control) with ETV3L; 1.13 fold enrichment (6-mer frequency, TF over GST control) with ETS2; 1.08 fold enrichment (6-mer frequency, TF over GST control) with SPDEF; 1.06 fold enrichment (6-mer frequency, TF over GST control) with ETV7; 1.08 fold enrichment (6-mer frequency, TF over GST control) with ELF5. The binding signal with ETV3 is 1.16 fold enrichment (6-mer frequency, TF over GST control); in the experiment with ETV6 it was 1.12 fold enrichment (6-mer frequency, TF over GST control).

As for TTATTC, the binding signal in the experiment with ERF is 1.45 fold enrichment (6-mer frequency, TF over GST control); with ETV3L, 1.47 fold enrichment (6-mer frequency, TF over GST control); with ETS2, 1.37 fold enrichment (6-mer frequency, TF over GST control); with SPDEF, 1.41 fold enrichment (6-mer frequency, TF over GST control); in the experiment with ETV7 it was 1.43 fold enrichment (6-mer frequency, TF over GST control); in the experiment with ELF5 it was 1.34 fold enrichment (6-mer frequency, TF over GST control). Besides, the binding signal was 1.29 fold enrichment (6-mer frequency, TF over GST control) with ETV3 and 1.32 fold enrichment (6-mer frequency, TF over GST control) with ETV6.

In the case of TGACGA, the binding signal with ERF was 1.14 fold enrichment (6-mer frequency, TF over GST control); with ETV3L, 1.07 fold enrichment (6-mer frequency, TF over GST control); with ETS2, 1.17 fold enrichment (6-mer frequency, TF over GST control); with SPDEF, 1 fold enrichment (6-mer frequency, TF over GST control); in the experiment with ETV7 it was 1.11 fold enrichment (6-mer frequency, TF over GST control); with ELF5, 1.04 fold enrichment (6-mer frequency, TF over GST control). Further, the binding signal in the experiment with ETV3 is 1.09 fold enrichment (6-mer frequency, TF over GST control); in the experiment with ETV6, 1.16 fold enrichment (6-mer frequency, TF over GST control).

With TGGCAC, the binding signal is 1.21 fold enrichment (6-mer frequency, TF over GST control) with ERF; 1.2 fold enrichment (6-mer frequency, TF over GST control) in the experiment with ETV3L; 1.14 fold enrichment (6-mer frequency, TF over GST control) with ETS2; 1.12 fold enrichment (6-mer frequency, TF over GST control) in the experiment with SPDEF; 1.18 fold enrichment (6-mer frequency, TF over GST control) with ETV7; 1.05 fold enrichment (6-mer frequency, TF over GST control) in the experiment with ELF5. Also, the binding signal with ETV3 was 1.19 fold enrichment (6-mer frequency, TF over GST control); in the experiment with ETV6, 1.16 fold enrichment (6-mer frequency, TF over GST control).

For the sequence CTCCGC, the binding signal with ERF was 1.47 fold enrichment (6-mer frequency, TF over GST control); with ETV3L it was 1.56 fold enrichment (6-mer frequency, TF over GST control); with ETS2, 1.52 fold enrichment (6-mer frequency, TF over GST control); with SPDEF it was 1.54 fold enrichment (6-mer frequency, TF over GST control); with ETV7, 1.31 fold enrichment (6-mer frequency, TF over GST control); with ELF5 it was 1.48 fold enrichment (6-mer frequency, TF over GST control). Also, the binding signal in the experiment with ETV3 is 1.59 fold enrichment (6-mer frequency, TF over GST control); with ETV6, 1.44 fold enrichment (6-mer frequency, TF over GST control).

For CGCTCA, the binding signal was 1.2 fold enrichment (6-mer frequency, TF over GST control) with ERF; 1.24 fold enrichment (6-mer frequency, TF over GST control) with ETV3L; 1.14 fold enrichment (6-mer frequency, TF over GST control) with ETS2; 1.05 fold enrichment (6-mer frequency, TF over GST control) with SPDEF; 1.09 fold enrichment (6-mer frequency, TF over GST control) in the experiment with ETV7; 1.16 fold enrichment (6-mer frequency, TF over GST control) with ELF5. The binding signal was 1.07 fold enrichment (6-mer frequency, TF over GST control) with ETV3 and 1.09 fold enrichment (6-mer frequency, TF over GST control) with ETV6.

As for CCACCC, the binding signal was 1.24 fold enrichment (6-mer frequency, TF over GST control) in the experiment with ERF; 1.37 fold enrichment (6-mer frequency, TF over GST control) in the experiment with ETV3L; 1.18 fold enrichment (6-mer frequency, TF over GST control) with ETS2; 1.22 fold enrichment (6-mer frequency, TF over GST control) in the experiment with SPDEF; 1.09 fold enrichment (6-mer frequency, TF over GST control) with ETV7; 1.21 fold enrichment (6-mer frequency, TF over GST control) in the experiment with ELF5. For the same sequence, the binding signal with ETV3 was 1.28 fold enrichment (6-mer frequency, TF over GST control); with ETV6 it was 1.24 fold enrichment (6-mer frequency, TF over GST control).
